Results as given in PubChem BioAssay AID1259343 (VanderVen Lab, College of Veterinary Medicine, Cornell …, 2017).
About 2,900 (47%) of roughly 6,200 compounds were called active. So high a share suggests a set chosen from earlier hits. This is one part of the list. Unmarked numbers belong to inactive results. Rule as the data show it: active = inhibition above about 50%; inactive = the rest.

Assay: Mycobacterium tuberculosis growth inhibition, primary screen (AID 1259343)
Conditions: inhibition: at 10 µM, hits give high values; outcome: 10 uM

Compound	inhibition
CC(C)C(=O)N1CCC(NC(=O)c2cc(C3CC3)on2)CC1	-6.02%
CC/C=C(/C)C(=O)Nc1ccc(-n2nccn2)cc1	96.5% (active)
CCOc1ccccc1OCCOc1ccccc1	27.6%
Cc1sc(NN=Cc2cccc(O)c2)nc1-c1ccccc1	94.2% (active)
CC1NC(=S)N(c2ccc(-c3cn4ccsc4n3)cc2)C1=O (configuration not stated)	46.5%
c1cc(-c2ccc3c(c2)CCO3)ccc1CNC1CCCC1	75% (active)
O=C(CCS(=O)(=O)c1ccc(Cl)cc1)NCCC1=CCCCC1	79% (active)
O=C(C=Cc1cccs1)NCc1ccc2c(c1)OCO2	-6.77%
O=P1(Nc2ccc(-c3ccccc3)cc2)C=C(c2ccccc2)OC(c2ccccc2)=C1	98.4% (active)
O=C(Nc1ccc(Oc2ccccc2F)cc1)C1CCN(C(=O)C2CCCCO2)CC1 (configuration not stated)	88.7% (active)
Nc1ncc([N+](=O)[O-])c(Sc2nc3ccccc3s2)n1	-52.4%
COc1ccc(-n2nnc3c(SCc4cccc(Cl)c4)ncnc32)cc1	-33.7%
CC12CCC(O)CC1=CCC1C2CCC2(C)C(O)C(=Cc3ccc([N+](=O)[O-])cc3)CC12 (configuration not stated)	-53.2%
CN(C)c1ccc(-c2nc3c(C(=O)NNc4cccc(Cl)c4)cccc3[nH]2)cc1	85.1% (active)
CC1CCc2c(sc3nc(-c4ccc(N(C)C)cc4)nc(N4CCNCC4)c23)C1 (configuration not stated)	94.9% (active)
Cc1ccc(Cl)cc1NCc1cnc(Cl)s1	26.4%
Cc1noc(-c2cccs2)c1C(=O)NCCOc1ccccc1	-3.83%
CC1CCCC(NC(=O)c2cncc(Br)c2)C1 (configuration not stated)	-31%
N#CC(C#N)=C(C=Cc1ccc(OC(F)F)cc1)C1CC1	-8.38%
Nc1ccc(F)cc1-c1nc(CCOc2ccccc2)no1	74.1% (active)
CCCc1cc(=O)[nH]c(-n2nc(C)cc2NC(=O)Cc2cccs2)n1	-25.1%
CCN=c1scc(-c2ccc(F)cc2)n1N=Cc1ccc2c(c1)OCCO2	4%
Cc1cc(Cl)ccc1NS(=O)(=O)c1ccc(F)c(F)c1F	23.8%
CCCC(C)c1nnc(NC(=O)c2cnc(-c3ccccn3)nc2)s1 (configuration not stated)	-2.11%
O=C(C1CCCC1)N1CCc2c([nH]c3ccccc23)C1c1cc(F)ccc1F (configuration not stated)	24.3%
CNS(=O)(=O)c1cc(NC(=O)CNC(=O)C2CCCCC2)ccc1C	8.53%

Compound	inhibition
NC(=O)c1ccc(-c2nc(-c3ccc4c(c3)OCCO4)c(-c3ccccn3)[nH]2)cc1	40.2%
CCCc1cc(N2CC(C)CC(C)C2)n2nc3nc(C)cc(C)c3c2n1 (configuration not stated)	-1.46%
CCCCS(=O)(=O)NCC1CCCCC1	25.9%
Cc1cc(C)cc(OCCN(C)C(=O)Nc2ccc(F)cc2)c1	30.4%
CN(c1cccc(O)c1)S(=O)(=O)c1ccc2c(c1)OCCCO2	52.4% (active)
Cc1ccc(CSc2nc(CC(=O)NC(C)C)cs2)cc1	69.6% (active)
O=C(O)CC1SC(=NN=C2c3ccccc3-c3ccccc32)NC1=O (configuration not stated)	24.2%
COc1ccc(-c2ccc(C(=O)N3CCCC(c4ccccc4)CC3)cn2)cc1 (configuration not stated)	36.2%
CC(C)CSc1nnc(C2CCCCC2)o1	-1.92%
NS(=O)(=O)N1CCC(C(=O)Nc2ccc(-c3ccccc3)cc2F)CC1	-3.6%
CCCC(=O)NC(=S)Nc1ccc2nn(-c3ccccc3)nc2c1	79.1% (active)
CN(C)CCCNc1cc(C(C)(C)C)nc2c(-c3ccc(Cl)cc3)cnn12	36.7%
O=C1OCC(CO)(CO)N=C1NNc1cc(Cl)ccc1Cl	91.9% (active)
O=C1C(Cl)=C(Nc2cccc(Br)c2)C(=O)N1Cc1ccc(Br)cc1	61% (active)
O=C(NC1CCCCCC1)c1ccco1	55.1% (active)
Clc1ccc(Cn2ncc3c(N4CCCCC4)ncnc32)cc1	67.1% (active)
O=C(CSC1CCCCC1)NC1CCCC1	-47.7%
Cc1[nH]n2c(=O)cc(C(C)(C)C)nc2c1-c1ccc(Cl)cc1	101% (active)
COc1ccccc1OCCCCOc1ccc(I)cc1	91.3% (active)
Cc1ccc(OCC2CN(C(=O)COc3ccc(F)cc3)CCO2)cc1 (configuration not stated)	82.5% (active)
O=C1c2cccc([N+](=O)[O-])c2C(=O)N1CNc1ccc(Cl)c(Cl)c1	45.5%
COc1ccc(N2C(=O)C3N=NN(Cc4ccccc4C)C3C2=O)cc1Cl (configuration not stated)	-10.3%
Cc1ccc(-c2nc(SCc3ncc(C(C)C)o3)n[nH]2)cc1	11.4%
CCCC(C)Nc1ncnc2sc3c(c12)CCC(C)C3 (configuration not stated)	84.8% (active)
CC(=O)c1ccc(N2CCCC2)cc1OCc1cccc(C)c1	36.7%
CC(C)(C)c1nc(CNC(=O)Cc2ccc(Cl)cc2)no1	27.8%

Compound	inhibition
O=S(=O)(Nc1ccc(F)cc1)c1cc(Br)ccc1Br	33.5%
COc1cccc(-c2cnnc(N3CCC(c4ccccc4F)C3)n2)c1 (configuration not stated)	41.2%
c1ccc(-c2cc(Sc3nnc(-c4ccncc4)o3)n3ncnc3n2)cc1	102% (active)
CN(C1CCCCC1)S(=O)(=O)N1CCN(c2cccc(F)c2C#N)CC1	10.2%
O=S(=O)(Nc1ccc(F)cc1F)c1cccc(F)c1	-36.4%
Oc1ccc2[nH]c(-c3ccccc3)nc2c1CN1CCCCC1	13.3%
CCc1ccc(NCC(=O)Nc2ccc(I)cc2C)cc1	53.6% (active)
N#Cc1cccc(OCc2noc(-c3ccsc3)n2)c1	34.2%
CCOC(=O)c1sc(N)c(C(=O)OC)c1C	-1.92%
CCc1ccc(S(=O)(=O)Nc2cccc(-c3nc4cccnc4s3)c2C)s1	62.5% (active)
Ic1cccc(-c2nnc(-c3ccccc3)o2)c1	103% (active)
O=C(NC1CCCCC1)c1ccc(C(F)(F)F)nc1	57.1% (active)
COC(=O)c1cnc(Nc2nc(C(N)Cc3ccc(Cl)cc3)cs2)nc1C(F)(F)F (configuration not stated)	85.1% (active)
O=S(=O)(NCCc1cccc(Cl)c1)N1CCCCCC1	21.7%
COCCNc1cc(C)nc2c(-c3ccc(Cl)cc3)cnn12	98.7% (active)
CCOC(=O)C1(Cc2ccc(Cl)cc2)CCN(Cc2cccc3nonc23)CC1	78.1% (active)
CC1(C)C2(Cl)C(Cl)C(Cl)C(Cl)(C(Cl)Cl)C1(Cl)C2Cl (configuration not stated)	65.2% (active)
O=C1NC(=S)SC1=Cc1ccccc1OCc1ccccc1	102% (active)
COc1cc(OC)c(C2=CCN(C(=O)CC3CCCC3)CC2)c(OC)c1	5.97%
CCC(C)[n+]1c(C)cc(C=C2Sc3ccccc3N2CC)cc1C (configuration not stated)	84.5% (active)
FC(F)(F)c1ccc(Oc2ccc3c(C4CC4)noc3n2)cn1	92.3% (active)
Cn1ncc2c(N3CCC(OCc4cccnc4)CC3)nc(C(C)(C)C)nc21	85.9% (active)
CC1(C)OC(=O)C(=CNc2ccc3ccccc3c2)C(=O)O1	20.6%
Cc1cc(C)c(C#N)c(N2CCN(Cc3ccc(Cl)cc3)CC2)n1	47.2%
Cc1nc(COc2ccc(C(=O)NCc3ccc(F)cc3)cc2)cs1	-15.9%
CCCc1ccc(NC(=O)c2cnc(C)cn2)cc1	100% (active)

Compound	inhibition
C/C=C/c1cc(C(=O)Nc2nc(C)cs2)cc(OC)c1OC	57.2% (active)
CCOC(=O)c1ccc(C#Cc2ccc3c(c2)C(C)(C)CCS3)nc1	87.4% (active)
CC(=O)c1ccc(OC(=O)COc2cccc(OCCC(C)C)c2)cc1	67.6% (active)
COc1cccc(Cn2c(=O)c(C(=O)N3CCCC3)nn(-c3cc(C)cc(C)c3)c2=O)c1	3.71%
Cc1cccc(N2CCN(CCNc3cncc(Cl)n3)CC2)c1	86.1% (active)
CCCCCCSc1nnc2[nH]c(=O)cc(N)n12	inactive
Cc1ccc(C(=O)Nc2ccc(CN3CCN(C)CC3)c(C(F)(F)F)c2)cc1C#Cc1cnc2cccnn12	62.5% (active)
COc1cc(C=C2SC(=S)NC2=O)cc(Br)c1O	90% (active)
Cc1ccc(NC(=O)N(C)Cc2ccc(O)cc2)cc1F	59.5% (active)
O=C(CSc1ncnc2sc3c(c12)CCCC3)N1CCOCC1	102% (active)
CN(Cc1nc2c(s1)CCCC2)C(=O)c1cc(COc2ccc(-n3cncn3)cc2)on1	85.4% (active)
FC(F)(F)CCc1ccnc(N[C@@H]2C[C@H]2c2ccccc2)n1	30.5%
Cc1cc2cc(CNC(=S)Nc3ccccc3)ccc2n1C	49.3%
CCn1cnnc1CCNS(=O)(=O)NCc1ccccc1	-1.72%
Cc1ccc(OCC(O)Cn2c(C)nc3sc4c(c3c2=O)CCC4)cc1 (configuration not stated)	64.5% (active)
CC(C)Cc1ccc(-c2csc(NC(=O)C3COCCO3)n2)cc1 (configuration not stated)	90.5% (active)
CCC(=O)Nc1sc2c(c1-c1nc3ccccc3s1)CCN(C)C2	30.1%
COc1ccc(CSc2nnc(SCC(=O)N3CCCCCC3)s2)cc1	26.9%
CC(NC(=O)CCc1nnc(Cc2ccc(-c3ccccc3)cc2)o1)c1ccccc1 (configuration not stated)	37.7%
Cc1ccc(CNC(=O)c2c(O)nc3sccn3c2=O)cc1	74.4% (active)
Clc1cccc(N2CCN(C3CCCN(Cc4ccc5nsnc5c4)C3)CC2)c1 (configuration not stated)	75.5% (active)
O=C(Nc1ccc2scnc2c1)C1CC(=O)N(CC2CC2)C1 (configuration not stated)	34.9%
O=C(NCCc1ccc(Cl)s1)c1ccc(Cl)o1	79.6% (active)
CC(c1cccs1)N(C)C(=O)COc1ccc(F)cc1 (configuration not stated)	59.8% (active)
